The results in this text go back to PubChem BioAssay AID488794 (Sanford-Burnham Center for Chemical Genomics, 2010).

About 550 (55%) of roughly 1,000 compounds were called active. No stated cut-off is given here; in the data, active means inhibition above about 50%; inactive means the rest. So high a share suggests a set chosen from earlier hits. The list is a sample of the results.

The nature of this assay: yeast-expressed human NALP3 blockade, retest – luminescence, single concentration, confirmation (AID 488794). The conditions noted are these: yeast expressing human NALP3, luminescence read-out; at 10 µM; stronger effect = higher value.
On to `C[C@@H]1C[C@@H]2O[C@H]2/C=C\C=C\C(=O)Cc2c(Cl)c(O)cc(O)c2C(=O)O1`, for which the inhibition (in general, how much of the control response was suppressed) is 66.2% (active).
With `COc1ccccc1OCc1nc2ccccc2s1`, the inhibition was 43.2% (inactive).
The figure for `CN=C1C=C/C(=N/N=c2\ccn(O)cc2C)C=C1C` is 57.2% (active); for `O=C(Nc1ccc(Oc2ccccc2)cc1)c1ccco1` it is 35.9% (inactive).
Regarding `O=C(COc1ccccc1F)Nc1nc(-c2ccccn2)cs1`, the inhibition is 37.1% (inactive).
`CC1(C)CCSC(/C=C/c2ccccc2)=N1`: the inhibition is 79.8% (active).
For the molecule `Fc1ccccc1-c1cc2cc3c(cc2cn1)OCO3`, the inhibition is 39% (inactive).
For the molecule `COc1cc(N2C(=O)CSC2=S)cc(OC)c1OC`, the inhibition is 35.6% (inactive).
For `CC(C)C(=O)N1CCN(CCN=CC2=C(O)CC(c3ccco3)CC2=O)CC1` (stereo unspecified), the inhibition was 62.1% (active).
The figure for `CCN(CC)c1ccc(/C=N/Nc2nc(C)cc(C)n2)c(O)c1` is 63% (active); for `CC(=NCc1ccc2c(c1)OCO2)C1=C(O)c2ccccc2C1=O` it is 63.9% (active).
As to `O=C(CC(O)(C(F)(F)F)C(F)(F)F)Nc1ccc(Cl)c(Cl)c1`, the inhibition is 99.8% (active).
For the molecule `Cc1ccc2cccc(S(=O)(=O)N3CCN(c4ccccc4F)CC3)c2n1`, the inhibition is 47.8% (inactive).
As to `CCc1noc(C)c1C(=O)Nc1nc2ccc(OC)cc2s1`, the inhibition is 55.5% (active).
Under `O=[N+]([O-])c1cccc(/C=N/Nc2ncc(Br)cn2)c1` stands 33.4% (inactive); under `Cc1cc(C)c(/C=C2\C(=O)Nc3ccccc32)[nH]1`, 36.6% (inactive); under `N#Cc1nc(Cc2ccccc2)oc1NCCc1ccccc1`, 36.6% (inactive).
On to `Cc1ccc(OCc2nc(C#N)c(N3CCCC3)o2)cc1`, for which the inhibition is 53.5% (active).
As to `CC(=O)[C@@]12O[C@@H]1C[C@H]1[C@@H]3CC[C@H]4C[C@@H](O)CC[C@]4(C)[C@H]3CC[C@@]12C`, the inhibition is 38.2% (inactive).
The figure for `Cc1cc(C)nc(NC(=O)Nc2ccccc2C(F)(F)F)n1` is 34.8% (inactive).
Under `O=C(NCc1ccc2c(c1)OCO2)c1c(O)nc2sccn2c1=O` stands 38.4% (inactive).
